Sampled rows, rich in hits. Any-hit rate of the full collection: about 3.9%.
Autofluor counter = counter-screen for toxin protease inhibitors: compound fluorescence; AID 624483; fluorescence intensity (concentration not given with the values); compound autofluorescence counterscreen, microsphere flow cytometry; active compounds read high; 3.1% of 360,000 active; in the data active = fluorescence intensity above about 16000; inconclusive = no clear call, values can overlap the other calls
Anthrax LF inh2 = anthrax lethal factor protease inhibition; P15917; multiplex microsphere protease cleavage assay, LF; inhibition, % at 10 µM; 0.12% of 360,000 active; AID 588501; also: plate controls were buffer without enzyme for full effect and enzyme alone for no effect
3CLpro inhibitor = SARS-CoV 3CLpro protease inhibition; recombinant SARS-CoV 3CLpro, quenched FRET peptide cleavage; inhibition, % at 6 µM; 0.14% of 290,000 active; AID 1706; in the data active = inhibition above about 12%
BoNT A protease = blocks Botulinum neurotoxin A light chain protease. multiplex microsphere protease substrate cleavage, flow cytometry. inhibition, % at 10 µM. 0.17% of 360,000 active. AID 588499; also: plate controls were buffer without enzyme for full effect and enzyme alone for no effect
CCHF vOTU inh = blocks the CCHF virus ovarian tumor domain protease. CCHFV vOTU protease, Pep-AMC fluorescence. inhibition, % at 11.5 µM. 0.55% of 370,000 active; in the data active = inhibition above about 30%; also: 0% = vehicle wells with enzyme and 100% = no enzyme wells
BoNT F protease = blocks Botulinum neurotoxin F light chain protease. Multiplex microsphere protease cleavage assay, flow cytometry. inhibition, % at 10 µM. 0.22% of 360,000 active. AID 588497; in the data active = inhibition above about 35%, passing the limit was not always enough; inconclusive = no clear call, values can overlap the other calls; also: plate controls were buffer without enzyme for full effect and enzyme alone for no effect
Starred values were filed as active, the others as inactive; u = inconclusive; x = no result shown. Rule as the data show it, unless noted: active = inhibition above about 30%; inconclusive = no clear call, values can overlap the other calls; inactive = below that.

SMILES | Autofluor counter | Anthrax LF inh2 | 3CLpro inhibitor | BoNT A protease | CCHF vOTU inh | BoNT F protease
O=C(c1cncnc1)N1CCC(n2nnc3ncccc32)CC1 | x | x | x | x | -3.1 | x
COc1ccc(CN2C(=O)CCCC2(C)c2nnnn2-c2ccc3c(c2)OCCO3)cc1 (centres undefined) | x | x | x | x | -2.2 | x
O=C1CCC(C(=O)OCC(=O)N2N=C3/C(=C/c4ccccc4)CCCC3C2c2ccccc2)N1 (centres undefined) | 20500* | -0.4 | -0.6 | u | 13.7 | -1.3
COC(=O)c1cc2c(c3c4cc(OC)ccc4n(S(=O)(=O)c4ccc(F)cc4)c13)C(=O)N(CC(C)C)C2 | x | x | x | x | 1.6 | x
O=C(CCC(=O)OC(C(=O)c1ccccc1)c1ccccc1)Nc1ccccc1 (centres undefined) | 21923* | -1.3 | -1.0 | -0.1 | 8.8 | -1.9
O=C(c1cnccn1)N1CCN(S(=O)(=O)c2ccc3ccccc3c2)CC1 | 3276 | -5.1 | -2.7 | 0.4 | 1.7 | 1.8
CCOc1ccc(/C(O)=C2/C(=O)C(=O)N(CCOCCO)C2c2ccccn2)cc1 (centres undefined) | 22618* | -8.5 | 0.0 | -1.5 | 2.8 | -2.6
C[C@@H]1CN([C@@H](C)CO)C(=O)CCCn2cc(nn2)CO[C@H]1CN(C)C(=O)NC1CCCCC1 | x | x | x | x | -3.5 | x
COC(=O)c1nc(NC(=O)c2ccccc2Cl)n[nH]1 | 22352* | -1.4 | -3.6 | 1.5 | 1.3 | 0.6
C#CC1(O)C2C=C(OC)C(=O)C1C(c1ccccc1)C2C (centres undefined) | x | x | x | x | -6.2 | x
COc1ccc2[nH]c3c(=O)n(CCCCC(=O)NCCN4CCCC4)c(=S)[nH]c3c2c1 | 17189* | -0.5 | -3.6 | -1.5 | -3.2 | -6.6
Cc1ccc(S(=O)(=O)N2CCCC(C(=O)NCc3ccco3)C2)cc1 (centres undefined) | x | x | x | x | 19.3 | x
Cc1ccc(Cn2nnc3c(=O)[nH]c(C4CCN(C(=O)Cc5cccs5)CC4)nc32)cc1 | 10571 | 2.8 | 1.9 | -0.3 | 6.0 | 2.1
CSCC[C@H](NC(=O)OC(C)(C)C)c1nnc(SCC=C(C)C)o1 | 25549* | -5.9 | -1.7 | -7.0 | 6.6 | -10.2
CN(C)S(=O)(=O)N1CCc2ccccc2C1 | 24594* | -1.3 | -4.7 | -3.2 | 6.0 | -6.5
Cc1nn(-c2cc(N3CCCCC3)ccc2N)c(=O)c2ccccc12 | 20582* | -0.1 | 0.5 | u | -10.7 | 0.0
COC(=O)c1ccc(COC(=O)CSCC(=O)Nc2ccc(C)cc2C)cc1 | 4255 | u | x | -2.0 | -4.2 | -4.3
COc1ccc(-c2nc(C#N)c(NCc3ccccc3Cl)o2)cc1 | 20055* | -0.5 | -4.3 | u | 4.3 | 3.7
CCN(C(=O)Cc1c(C(=O)O)[nH]c2ccccc12)c1cc(OC)ccc1OC | 20129* | -4.0 | -0.2 | 0.3 | 7.7 | -1.1
COC(=O)[C@]12C[C@H](CC(=O)NCc3cccs3)C(=O)N(Cc3ccccc3)C1=C[C@H](COCc1ccccc1)O[C@@H]2C | x | x | x | x | 8.8 | x
COc1ccc2c(c1)CCc1c(C(=O)NCCc3ccc(OC)c(OC)c3)noc1-2 | 11546 | -4.4 | -6.2 | -1.2 | 1.0 | -13.0
O=C(Cc1cccs1)N1CCCC(c2nc3c(nnn3Cc3ccc(F)cc3)c(=O)[nH]2)C1 (centres undefined) | 15568 | 0.0 | 0.9 | 2.5 | -9.2 | -1.4
COCCSc1ccccc1C(=O)Nc1nnc(COC)s1 | 23162* | 1.1 | 4.1 | -0.1 | 1.4 | 1.2
COC(=O)c1ccc2ccn(CC(=O)NC3CCCCC3)c2c1 | 4051 | -1.6 | 2.6 | -0.6 | -7.0 | u
CCOC(=O)[C@]12CCCCC/C=C\1N(CCc1ccc(Cl)cc1)C(=O)[C@H]2CC(=O)N1CCN(C(=O)c2ccco2)CC1 | x | x | x | x | 7.1 | x
O=C(CSc1nnc(SCc2cccc3ccccc23)s1)c1ccc(F)cc1 | x | x | x | x | 0.8 | x
COc1ccc(CN2CCC(CNC(=O)Nc3ccc(Cl)cc3)CC2)cc1 | x | x | x | x | -4.5 | x
CN(C)/C=C/C(=O)c1cccc(Cl)c1 | 16675* | -3.5 | 4.2 | -1.3 | 10.5 | -4.8
COc1cccc(-c2cc(C(=O)Nc3cccc(O)c3)no2)c1 | 24356* | -2.3 | 0.4 | -2.6 | 3.1 | -4.8
O=C(C(=O)N1CCC(CNC(=O)C2COc3ccccc3O2)CC1)c1cc2ccccc2o1 (centres undefined) | x | x | x | x | 7.8 | x
